Experimental data reported in the OligoGym collection.

The sequences below were run against AP1S1 (assay: pooled miR-30 sensor sort-seq; sequence = guide strand). Conditions: shRNA.
Note: reference of the scale not given here.

Sequence	sensor-assay potency score (higher = more potent)
TTTGAGGTCCCTCCACTCCAGG	-1.48
TATATTTACAGTTATTAGGGAG	0.379
TCTAAGAGCTCCACGTATCGGT	0.301
ATCTCTTATAGACAACTTTGAG	-0.956
TCCAGCTCGCACACACTGCCAA	-0.956

Each sequence was assayed against AP2B1 in the same assay as above. Conditions: shRNA.

Sequence	sensor-assay potency score (higher = more potent)
TTCATTAGGACTTTTACCGCTG	0.615
AATAGTATAAACATTGTTGTTT	-0.183
TTCTGTAATTTTGTCTACCCGG	-1.02
TAAATGACATTCCTTAATCTGA	-0.695
TTAGTTCAAATATTTCTCCTTT	0.546
AAAGAGAGAACTAACATCCTTC	0.773
TTTAGTTCAAATATTTCTCCTT	0.5
TAATCTGAAACTGAAGTTCATT	-0.631
TAGTTCCAGATTGTCAGTCTGC	-0.496
TAACAATTCTAGAAACTTCATT	-0.559
TAGCATATTCTTTCAGTTCTGC	0.583
TTTCTAGTAACTCATCTGCATT	-1.34
TTGTTTTGCAACTTGCTGGAAA	-0.458
TTTCATTGTTGAGTTCAGCTTT	0.578
TAGAGAATCCAGAAATCCCTGA	0.164
TTGTTTTTCACAGCCACCTGGA	-0.558
TCGAACAAAGTCAACATCCACC	-0.757
TAGAAGATCACCTTGAGAGGGG	0.529
TCATCCTTCAAGCACTTGCGGA	-1.05
TTCATCGTGAAAACCCTCCAGG	-0.0807
TATTGTAGTAGTCAGAATCCTT	0.0218
TTGTTGTTTTGCAACTTGCTGG	-0.34
TTTCAGTTCTGCCAGAACCTGA	-0.77
TTCAGATCAAGTAAGTTGCTGT	1.15

The sequences below were run against AP3B1 in the same assay as above. Conditions: shRNA.

Sequence	sensor-assay potency score (higher = more potent)
TTATGAATCAGATCTATTCTGT	0.754
TACTTCTACATTTCGAACTGAT	0.236
TTCTTCAGCATATCGAACCAGG	-0.815
TAAACCTTCAAGATCAGCCATC	-0.757
TAGAAGTGAAACATCTTTGGTA	0.763
TAGATCTTCATTCTTCTTCAAA	-0.874
TTTCTTTGAATTGACATAGTTG	-0.577
TAAACATATACCAACTTCTTGA	-0.605
TTTGAATTGACATAGTTGCTAT	-0.399
TTGCTTTAGATCTTCATTCTTC	0.267
TTCTTTATAACAACCACACTTT	0.0495
